Data as given in the supplement of paper PMC13380429.

Test system: Vero E6 infected with SARS-CoV-2
Test: inhibition of SARS-CoV-2 cytopathic effect; higher = more antiviral protection, active = above 15
Conditions: 48 h

Measured: inhibition of SARS-CoV-2 cytopathic effect

Cc1cc(C(=O)NOCCO)c(Nc2ccc(I)cc2F)n(C)c1=O
inactive: 1 nM -2.17% | 8.33 nM -8.75% | 100 nM -12% | 833.33 nM -15.5% | 10000 nM -16.9%

COCCNC(=O)Cn1cnc([N+](=O)[O-])n1 [sanazole]
inactive: 1 nM -0.19% | 8.33 nM 0.45% | 100 nM -0.68% | 833.33 nM -0.43% | 10000 nM -3%

CCN(CC)CCCC(C)Nc1c2ccc(Cl)cc2nc2ccc(OC)cc12 (stereo not given) [mepacrine]
inactive: 1 nM 3.59% | 8.33 nM 0.39% | 100 nM 5.65% | 833.33 nM 5.16% | 10000 nM -17.4%

CC1=C(C)C(=O)C(C(CCCCCC(=O)O)c2ccccc2)=C(C)C1=O (stereo not given) [seratrodast]
inactive: 1 nM -0.6% | 8.33 nM -1.68% | 100 nM 1.92% | 833.33 nM 2.24% | 10000 nM 1.24%

CCS(=O)(=O)N1CCN(c2ccc(Nc3ncc(C(N)=O)c(NC4CC4)n3)cc2)CC1
inactive: 1 nM -1.63% | 8.33 nM -0.99% | 100 nM -2.24% | 833.33 nM 2.08% | 10000 nM -5.53%

O=C1c2cccc(O)c2C(=O)c2c(O)cc(CO)cc21 [aloe-emodin]
inactive: 1 nM -3.13% | 8.33 nM -0.39% | 100 nM -0.52% | 833.33 nM -3% | 10000 nM -2.43%

O=C(NCc1ccc2c(c1)OCO2)c1c(Cl)cccc1Cl [alda-1]
inactive: 1 nM -2.37% | 8.33 nM 0.82% | 100 nM -2.66% | 833.33 nM -5.92% | 10000 nM -3.23%

CCOC(=O)c1c(C)[nH]c2ccc3c(c12)CN1CCc2cc(OC)ccc2C1O3 (stereo not given)
inactive: 1 nM 3.34% | 8.33 nM 2.9% | 100 nM 2.29% | 833.33 nM 3.53%
active: 10000 nM 24.1%

CCN1CCN(c2ccc(Nc3cc(N(C)C(=O)Nc4c(Cl)c(OC)cc(OC)c4Cl)ncn3)cc2)CC1
inactive: 1 nM -2.08% | 8.33 nM -5.16% | 100 nM 0.14% | 833.33 nM -2.75%
active: 10000 nM 23.9%

CCCCCCCCCCC[C@@H](C[C@@H]1OC(=O)[C@H]1CCCCCC)OC(=O)[C@H](CC(C)C)NC=O [orlistat]
inactive: 1 nM 1.59% | 8.33 nM 3.04% | 100 nM 0.9% | 833.33 nM 2.31% | 10000 nM 1.43%

Cc1cccc(OCC(O)CNC(C)(C)C)c1C (stereo not given) [xibenolol]
inactive: 1 nM -3.23% | 8.33 nM -1.82% | 100 nM -0.78% | 833.33 nM -1.76% | 10000 nM -5.66%

NC(CO)C(=O)NNCc1ccc(O)c(O)c1O (stereo not given) [benserazide]
inactive: 1 nM -1.48% | 8.33 nM 3.19% | 100 nM 2.6% | 833.33 nM -3.13% | 10000 nM -4.67%

CCN(CC)CCNC(=O)c1cc(S(C)(=O)=O)ccc1OC [tiapride]
inactive: 1 nM 1.6% | 8.33 nM -0.89% | 100 nM -0.61% | 833.33 nM 0.66% | 10000 nM 2.27%

COc1cc(N2CCOCC2)ccc1Nc1ncc(Cl)c(Nc2ccccc2NS(C)(=O)=O)n1
inactive: 1 nM 0.93% | 8.33 nM 2.59% | 100 nM 2.32% | 833.33 nM -2.21% | 10000 nM -13.2%

COc1ccc(-c2oc3c(CC=C(C)C)c(O[C@@H]4O[C@H](CO)[C@@H](O)[C@H](O)[C@H]4O)cc(O)c3c(=O)c2O[C@@H]2O[C@@H](C)[C@H](O)[C@@H](O)[C@H]2O)cc1 [icariin]
inactive: 1 nM 4.38% | 8.33 nM 3.84% | 100 nM 1.25% | 833.33 nM -0.92% | 10000 nM -4.04%

CCNC(=O)NS(=O)(=O)c1sc(CC(C)C)cc1-c1ccc(Cn2c(-c3ccccc3)nc(OC)c2C=O)cc1
inactive: 1 nM -1.39% | 8.33 nM -0.39% | 100 nM 2.26% | 833.33 nM 1.08% | 10000 nM 0.67%

O=C(O)CCc1ccc(NCc2cccc(Oc3ccccc3)c2)cc1
inactive: 1 nM 1.33% | 8.33 nM -1.1% | 100 nM -1.51% | 833.33 nM -0.16% | 10000 nM -0.27%

Cc1ccccc1OCC(O)CO (stereo not given) [mephenesin]
inactive: 1 nM -1% | 8.33 nM 0.27% | 100 nM 0.3% | 833.33 nM -0.01% | 10000 nM 1.77%

Cc1cc(OCc2nnc(SC3CCCC3)n2-c2cccnc2)ccc1-c1ccc(S(C)(=O)=O)cc1
inactive: 1 nM -0.48% | 8.33 nM 0.31% | 100 nM 1.82% | 833.33 nM 5.04% | 10000 nM -19.7%
